Data taken from the supplement of paper PMC6555819.

Key:
Assay in all cases: PBM binding z-score (relative to random genomic background probes); higher = stronger binding; sequences stand for … in GC…GCGATTGACAGCGTAGAATGAAGG
[1] = tested on: RARb homodimer (NR concentration 270 nM)
Summary of the method: (§1)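 Random background probes are the reference for binding z-scores. These scores derive from regression-normalized fluorescence on custom Agilent 4×180K protein-binding microarrays incubated 1 h with ligand-free nuclear receptor dimers. Binding was detected with antibodies against each partner (one per run).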

[2] = tested on: RARg:RXRa (NR concentration 270 nM, RXRa partner concentration 90 nM)
Summary of the method: as §1

[3] = tested on: RARg homodimer (NR concentration 270 nM)
Summary of the method: as §1

[4] = tested on: RXRa DBDmut IVT, anti-RXR (DBD mutation: RXRa K156A/R161A, NR concentration 90 nM)
Summary of the method: as §1

[5] = tested on: RXRa homodimer (NR concentration 180 nM)
Summary of the method: as §1

[6] = tested on: THRa:RXRa (NR concentration 90 nM, RXRa partner concentration 90 nM)
Summary of the method: as §1

[7] = tested on: THRa homodimer (NR concentration 90 nM)
Summary of the method: as §1

[8] = tested on: VDR:RXRa (NR concentration 270 nM, RXRa partner concentration 90 nM)
Summary of the method: as §1

[9] = tested on: VDR homodimer (NR concentration 270 nM)
Summary of the method: as §1

Sequence | PBM binding z-score [1] | PBM binding z-score [2] | PBM binding z-score [3] | PBM binding z-score [4] | PBM binding z-score [5] | PBM binding z-score [6] | PBM binding z-score [7] | PBM binding z-score [8] | PBM binding z-score [9]
GTACCAAGGTAAATAGGTCGTTGATGAGTAGGCG | 0.723 | 0.808 | 0.391 | -0.235 | 0.953 | 0.973 | -0.00878 | 0.336 | 0.628
TAGCCTAGTTCAGATCGGGCCAGTATACGCTATA | -0.206 | -0.0236 | 0.216 | 0.421 | -0.081 | 2.53 | -0.553 | -0.0916 | 0.117
TCATCTAGGTAAATGCTAGGTGAAAGTCCGATCT | 0.149 | 0.279 | 0.0447 | 1.17 | 0.38 | 1.28 | 0.631 | 0.555 | -0.208
TCTGCTATGTCAGTTGGTCAGCTAACGAGCTGCC | 0.0404 | -0.0925 | -0.134 | 0.0834 | -0.0847 | -0.538 | -1.16 | -0.176 | -0.982
CGTCCAAGGTCATAGGACGTCAGTGAAGACAGAT | 3.37 | 5.58 | 5.4 | 3.74 | 5.36 | 3.83 | 2.24 | 4.13 | 3.01
CATACAGGGTCAGCTATGCCAGAGTAGGGACGGC | 2.98 | 4.2 | 4.27 | 1.55 | 4.14 | 2.75 | 0.818 | 2.78 | 1.06
ATCGAAAGGTCGAGGTGAGCATAGAGAAAGGGAA | 2.98 | 4.34 | 4.61 | 0.687 | 4.63 | 2.98 | 0.737 | 2.36 | 0.234
TCTACTAGTTGATTAGGGCAACCGAAACAGCGGA | 0.379 | 0.164 | 0.225 | 0.346 | 0.0714 | 0.604 | -0.104 | 0.208 | -0.302
GCTGCTAGGTCAGGTTGGGCAGCTAACGGGTACG | 2.36 | 2.43 | 3.88 | 0.101 | 0.717 | 1.91 | 0.583 | -0.00639 | 0.178
GGAACGGGGGCAAAGTTGATAGCATCTGTCGACG | 2.04 | 3.72 | 2.45 | 3.44 | 3.61 | 2.65 | 0.962 | 3.25 | 3.49
CGCCCAAGGTCAAAGGTCAGTGAAGAGATGACGG | 5.66 | 8.68 | 8.27 | 3.9 | 10 | 4.83 | 2.31 | 6.61 | 3.24
TCTTGTAGATCAAGCAGGTTGAGAAAGCCTGAGT | -0.543 | -0.355 | -0.321 | 0.479 | -0.0549 | 0.0431 | -0.698 | 0.285 | -0.0523
CCAGACAGGTGAGGAGGTAACTCAGCCTCGATTA | 0.852 | 0.397 | 0.304 | -0.0213 | 0.216 | 0.684 | 0.59 | 0.00298 | 0.177
CCGACTGGGGCAAGGTTACAATAACGCACAGCCA | 1.47 | 1.1 | 1.24 | -0.315 | 1.27 | 1.09 | -0.205 | 0.055 | 0.439
TCATATAGGTAAAGGTGAAAGTAGAACGATATGA | 1.35 | 1.71 | 1.43 | 0.637 | 2.2 | 1.36 | -0.513 | 1.01 | -0.148
CCGACTGGGGCAGAAAGATTACCATACCATCCGG | -0.533 | -0.183 | 0.217 | -0.916 | 0.0291 | -0.794 | -0.569 | -0.535 | -0.722
ACAGACCGGTGATGAAGGTAACTCAGGCTATCAT | -0.0627 | -0.0765 | 0.11 | -0.318 | -0.04 | 0.648 | -0.0295 | -0.216 | -0.605
CCGAGTAGGATATGGGGCATTCAGGCAACGGTGA | 0.223 | -0.15 | 0.00405 | -0.637 | 0.133 | 0.16 | 0.0622 | -0.284 | -0.318
CTCGAAAGGTCGGTTGAGGTGTGTATACGGATAA | 1.73 | 2.34 | 2.27 | 0.858 | 1.74 | 3.69 | -0.0744 | 1.03 | 0.415
ACAGACAGGTGTTGAAGGTAACTCAGGCTATCAT | -0.0362 | -0.0194 | 0.114 | -0.19 | 0.0702 | 0.786 | 0.073 | -0.203 | -0.587
CCGACTGGGGCAAGGTTCCCATAACGCACAGCCA | 0.27 | 0.259 | 0.433 | -0.627 | 0.314 | -0.0449 | -0.119 | -0.47 | -0.153
CCTCGGAGGACAACAGGAGGTCAGAGGTGCCAGA | 3.4 | 3.47 | 3.16 | -0.191 | 2.1 | 2.88 | 0.822 | 2.28 | 1.13
AGAAGGAGGTTATTAAGATCAGGGAATTGCGGTC | 1.32 | 0.881 | 0.837 | 0.39 | 1.36 | 1.18 | 0.884 | 1.89 | 1.23
GCTTACTGGTCAAAGGTTATAGCATGAATAGAAT | 1.78 | 3.91 | 1.68 | 0.714 | 4.35 | 1.87 | -0.137 | 2.42 | 0.435
CCTTACGGGTCACTGACAGGTTATAACATTTGGA | 3.33 | 5.87 | 4.56 | 1.78 | 5.31 | 3.12 | 0.436 | 3.84 | 1.21
TCGAGTAGGTTAGTCGGGGCATTCTGCCAACATA | 0.157 | -0.242 | -0.393 | 0.374 | -0.128 | 0.983 | -0.375 | 2.15 | 0.287
CCTACTGGGCCATGGTCATTGATCAGTCAAAGCA | 0.781 | 0.494 | 0.374 | -1.27 | -0.0481 | 0.0106 | -0.543 | -0.434 | -0.137

Sequence | PBM binding z-score [1] | PBM binding z-score [2] | PBM binding z-score [3] | PBM binding z-score [4] | PBM binding z-score [5] | PBM binding z-score [6] | PBM binding z-score [7] | PBM binding z-score [8] | PBM binding z-score [9]
ACTCGGAGGACAAAGGTCAGTGCTACGCCAGTGA | 4.71 | 5.37 | 4.99 | 1.36 | 4.26 | 3.38 | 0.657 | 2.82 | 1.11
CCTAGTTGGTCAGTAGGTCACACACCGGATATGA | 3.59 | 3.58 | 3.25 | 0.459 | 2.79 | 2.1 | 1.32 | – | 1.29
TCGAGTAGGTTAGTCGGGGCACTCAGCCAACATA | 0.461 | 0.0814 | -0.0518 | 0.105 | 0.249 | 1.35 | -0.252 | 1.2 | 0.195
TCTTGTAGATCAGCAGGTTGAGAAAGCTGGCCAA | -0.505 | -0.343 | -0.727 | 0.441 | 0.0477 | -0.234 | -0.41 | – | -0.222
ATATGTAGGTTTTCGGGTCATTCAGTTTGCGCAT | 2.88 | 2.43 | 1.72 | 1.88 | 3.57 | 3.89 | 4.22 | 5.07 | 4.55
AGTCACAGTTCACTAGGTAACGTAAGATTCAGCT | 1.19 | 2.17 | 2.07 | 2.64 | 1.74 | 1.34 | 0.333 | 1.81 | 1.8
CCTTCTGGGCCAAAGGTCATTGATTCCAATGCTC | 4.44 | 5.8 | 4.73 | 1.41 | 6.15 | 3.44 | 0.658 | – | 2.23
CGTCAAAGTTCAAGGTAACGCAACAGAAAGCAGC | 3.59 | 5.16 | 6.13 | 4.31 | 4.24 | 2.97 | 1 | 3.67 | 3.74
ACTAGCAGTCCAAGTTTGGGTCACTCAAACAAAG | 1.97 | 0.986 | 0.834 | 0.395 | 0.691 | 2.16 | 1.07 | 0.754 | 0.0671
AATACAGGGTCACTAGGCCAAAGTAGGTACGAAT | 3.62 | 5.16 | 4.42 | 2.71 | 5.98 | 3.48 | 1.09 | 4.27 | 2.19
TCGAGTAGGTTAGGCGGGGCATTCAGCCAACATA | 0.241 | 0.2 | -0.0839 | -0.0244 | 0.0673 | 0.994 | -0.341 | – | 0.0165
CGAACGAGGGTATGAGTTGATAGCAAATGCCGAT | -0.208 | 0.124 | 0.248 | 0.658 | 0.0632 | -0.183 | -0.485 | -0.175 | 0.345
TCTTGTAGATCAGCAGGTTAAGAGAGCTGGCCAA | -0.156 | -0.1 | -0.407 | 0.292 | 0.367 | -0.0987 | -0.325 | 0.132 | -0.364
TTACCAAGGTGAGCTGAGGTCGTTGGTCCAACTC | 1.6 | 1.2 | 0.604 | -0.219 | 1.34 | 4.45 | 2.2 | 3.79 | 2.56
GCTAGCAGGCCATTTGGGTCACTCATTGACGGGC | 1.77 | 0.783 | 1.14 | 0.292 | 0.477 | 1.69 | 0.799 | 0.798 | 0.121
GCTTCTAGGTCAGGTTGGTCAGCTAACGGGTACG | 2.86 | 2.88 | 3.68 | 0.783 | 1.08 | 2.47 | 1.63 | 0.953 | 0.679
CTCGATAGGTCGGTTGAGGTGAGTATACGGATAA | 1.02 | 0.724 | 1.15 | -0.0462 | 0.554 | 4.73 | 1.19 | 0.436 | 0.0696
ATCTCTAGGTATAGATAGTTCAGTGAATGCAAAT | 0.907 | 0.662 | 0.781 | 0.321 | 0.447 | 0.433 | -0.135 | 0.666 | 0.864
CGTCAAAGTTCAAGGTAACATAACAGAAAGCAGC | 3.84 | 5.43 | 6.33 | 4.63 | 4.69 | 2.92 | 1.05 | 3.63 | 2.9
ACAGACAGGTGATGAAGGTAACTAAGGCTATCAT | 0.434 | 0.422 | 0.552 | -0.521 | 0.185 | 1.28 | 0.245 | 0.295 | -0.317
TCTATTCGTTGAAGGGCAACCGACGAGTCCGTTT | 1.39 | 0.744 | 0.769 | 1.49 | 0.993 | 0.507 | 0.017 | 1.08 | 1.27
GCTTACGGGCCAAAGGTTATAGCATGAATAGAAT | 1.29 | 2.77 | 1.04 | 0.36 | 3.01 | 1.58 | -0.515 | 0.816 | -0.0468
CCTACTGGGCCAAGGTCACTGATCAGTCAAAGCA | 3.91 | 4.17 | 4.29 | 0.302 | 3.92 | 3.6 | 2.65 | 2.92 | 2
TGAATGAGGTTAAAGATCAGGGATCGTGGCGTCG | 0.409 | 2.25 | 1.11 | 0.89 | 3.63 | 2.33 | 0.0472 | 1.85 | -0.0606
TCTGCTAGGTCAACGATGGTCTGCTAATCTGCTA | 2.72 | 3.69 | 4.4 | 0.993 | 2.25 | 2.6 | 0.712 | 0.981 | -0.658
GGAACGATGGCAAGTTGATAGCAGAGTTTGATGG | -0.624 | -0.353 | -0.158 | -0.0368 | -0.123 | -0.797 | -0.814 | -0.469 | 0.0604
